The list is not random: actives were taken first. Their share in the collection is about 2.2%.
DENV2 CPE – DENV2-induced cell death inhibition. DENV2-infected cells, cytopathic effect rescue, plate reader. CPE inhibition, % at 9.99 µM. 350,000 compounds, 1.7% hits. AID 651640; in the data active = CPE inhibition above about 20%, passing the limit was not always enough; tested in BHK-21 cells;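 note: 0% = median of neutral control wells and 100% = median of positive control wells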
C2C12 statin – suppressors of simvastatin-induced myotoxicity in C2C12 myotubes | ATP luminescence, 48 h; scaled: DMSO 0, geranylgeraniol control 100 | rescue of ATP level, % at 7.49 µM | AID 602340 | 330,000 compounds, 0.78% hits;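 active = mean ATP rescue above about 67%, or every replicate alone reaching that limit, limit read from the data, passing the limit was not always enough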;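 note: myotubes were challenged with 10 µM simvastatin during compound exposure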
PGC1a acetyl inh – PGC1a acetylation modulation, inhibitor mode; U2OS PGC1a acetylation, AlphaScreen anti-acetyl-lysine; with virally co-expressed GCN5 acetyltransferase; inhibition, % at 15.6 µM; 350,000 compounds, 0.17% hits;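 active = every replicate shows inhibition of at least 40%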;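 note: 0% = neutral control wells and 100% = positive control wells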
miR122 inh – inhibitors of miR-122 in Huh7 cells. Huh7 miR-122 Renilla luciferase sensor, 48 h; neutral wells = 0, positive control = 100. 340,000 compounds, 0.3% hits. AID 602342. activation (reporter increase), % at 12.5 µM;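 active = mean replicate activation score at least 90 and every replicate individually at or above 90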;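 note: higher luciferase means less miR-122 activity so hits act as miR-122 inhibitors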
PvdQ acylase – P. aeruginosa PvdQ acylase inhibition; purified PvdQ acylase, fluorescence plate reader; inhibition, % at 10 µM; 340,000 compounds, 0.063% hits; in the data active = inhibition above about 30%, passing the limit was not always enough;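 note: 0% = vehicle neutral wells and 100% = reference inhibitor wells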
* hit, by the source's call; . = not tested or not shown; ! = repeats disagree; [ ] = remark or other dose.

SMILES | DENV2 CPE | C2C12 statin | PGC1a acetyl inh | miR122 inh | PvdQ acylase
CC1=C(C(=O)Nc2ccccc2C)C(c2ccc(C)o2)N2C(=O)CSC2=N1 (centres undefined) | . | 78.4* | 7.9 | -0.5 | -22.0
C[C@@H]1CN([C@@H](C)CO)C(=O)c2cc(N(C)C)ccc2O[C@H]1CN(C)C(=O)Nc1ccc(F)cc1 | 35.0* | -0.6 | -3.3 | -3.8[16.7 µM] | .
C[C@@H]1CN([C@@H](C)CO)C(=O)Cc2cc(NC(=O)Nc3ccc(C(F)(F)F)cc3)ccc2O[C@H]1CN(C)S(=O)(=O)c1ccc(F)cc1 | . | -29.5 | 7.7 | 4.6[16.7 µM] | .
O=c1c2cc(Br)ccc2[nH]c(=S)n1Cc1ccccn1 | 31.3* | . | . | . | 3.3
O=C(COC(=O)CNC(=O)c1ccc(Cl)cc1)Nc1ncc(C(F)(F)F)cc1Cl | 76.2* | . | . | . | -7.0
O=C(CN1CCOCC1)NCC[C@H]1CC[C@H](NC(=O)Cc2ccccn2)[C@@H](CO)O1 | 24.4* | -12.2 | 10.3 | . | .
CCc1ccc(OC)c(S(=O)(=O)Nc2ccccc2C)c1 | -3.4 | -1.9 | -9.6 | 114.9* | -8.0
COc1ccc(S(=O)(=O)N(C)C[C@H]2Oc3c(NC(=O)Nc4ccccc4)cccc3C(=O)N([C@H](C)CO)C[C@H]2C)cc1 | . | 77.6* | -7.1 | -4.7[16.7 µM] | .
Cc1noc(C)c1NC(=O)Nc1ccc2c(c1)C(=O)N([C@H](C)CO)C[C@H](C)[C@H](CN(C)S(C)(=O)=O)OCCCC[C@H](C)O2 | -5.7 | . | 5.8 | 9.9[16.7 µM] | .
Cc1ccc(NC(=O)c2cc(C(=O)Nc3ccc(C)cc3)n(C)n2)cc1 | 41.6* | . | . | . | -12.9
COc1cccc(NC(=O)N[C@@H]2C=C[C@H](CC(=O)N3CCN(C)CC3)O[C@@H]2CO)c1 | 2.4 | . | 4.7 | . | .
CC(=O)N1CC2(C1)[C@H](c1ccc(-c3ccc(F)cc3)cc1)[C@H](CO)N2C(C)=O | 82.5* | . | 2.7 | . | .
COc1ccc2c3c([nH]c2c1)[C@H](CO)N(C(=O)CN1CCOCC1)CC31CN(Cc2ccccc2)C1 | 52.0* | . | 4.5 | . | .
C/C=C/c1ccc([C@H]2[C@@H](CO)N(C(=O)C3CCC3)[C@@H]2CNC(=O)NC(C)C)cc1 | 79.6* | . | . | . | .
C=C[C@@H]1c2c(F)cccc2N(S(=O)(=O)c2ccc(C)cc2)[C@H](c2ccc(C(=O)OC)cc2)C1(C#N)C#N | -8.7 | 126.3* | -14.4 | -2.6 | -15.1
COc1ccc2c3c([nH]c2c1)[C@H](CO)N(C(C)=O)CC31CCN(C(=O)Nc2c(C)noc2C)CC1 | -2.1 | . | 4.0 | . | .
CCOC(=O)CCc1c(C)nc2c(c(C)nn2-c2ccccc2)c1C | -0.1 | -10.2 | -0.2 | -3.7 | -1.0
CCCCOC(=O)CSc1nc(N)c(C#N)c(-c2ccc(OC)cc2)c1C#N | . | 90.2* | -5.8 | -3.7 | -21.0
C[C@H](CO)N1C[C@H](C)[C@H](CN(C)S(C)(=O)=O)Oc2cc(C#Cc3ccccc3)ccc2S1(=O)=O | 28.2* | -3.3 | 5.8 | 3.5[16.7 µM] | .
Cc1nnc(SCC(=O)N(C2CCCCC2)C2CCS(=O)(=O)C2)n1N (centres undefined) | 34.9* | -0.7 | . | 4.6 | 0.3
C[C@H](CO)N1C[C@H](C)[C@@H](CN(C)Cc2ccc3c(c2)OCO3)Oc2ccc(NC(=O)CCC(F)(F)F)cc2C1=O | 1.8 | -7.1 | 7.1 | 5.3[16.7 µM] | .
COC1=CC(=O)OC(c2cccc([N+](=O)[O-])c2)C1 (centres undefined) | 41.2* | . | . | . | .
COc1ccc(S(=O)(=O)Nc2ccc3cn[nH]c3c2)cc1C | -0.1 | . | -1.6 | . | -2.5
Cc1ccc(-c2nnc(-c3cccc4ccccc34)o2)cc1 | -1.7 | 0.8 | -0.4 | 3.0 | 9.1
COc1ccc(Cn2cc(CN3CCc4onc(-c5ccccc5OC)c4C3=O)nn2)cc1 | 12.7 | . | . | . | .
SMILES | DENV2 CPE | C2C12 statin | PGC1a acetyl inh | miR122 inh | PvdQ acylase
COc1ccc(-c2ccccc2[C@H]2[C@@H](CO)N(C(=O)C3CCOCC3)[C@H]2C#N)cc1 | -6.5 | . | -9.0 | . | .
CCC(=O)N1C[C@@H](C)[C@H](OC)CN(C)C(=O)c2cc(NC(=O)COC)ccc2OC[C@@H]1C | -2.6 | -7.8 | 5.2 | . | .
CCCCNS(=O)(=O)c1ccc2nc(-c3cccnc3)cc(C(=O)NC(C)C)c2c1 | -3.1 | 1.4 | -3.4 | 68.8 | -15.8
Cc1ccc(CNC(=O)c2cc(C)nn2-c2ccccc2)cc1 | 0.3 | 13.9 | . | -5.2 | -11.5
CCCNC(=O)Nc1ccc2c(c1)OC[C@H](C)N(C(C)=O)C[C@@H](C)[C@@H](OC)CN(C)C2=O | -6.3 | 6.7 | 7.7 | . | .
C[C@H](CO)N1C[C@H](C)[C@@H](CN(C)C(=O)Nc2cccc(Cl)c2Cl)OCc2ccccc2-c2ccccc2C1=O | 3.1 | . | -30.2 | . | .
CCC(C)CCN1C(N(C)C)=NC[C@@H]1C (some centres undefined) | . | 149.0* | -2.6 | -1.2 | 5.6
O=C(NCc1ccco1)C1Cc2ccccc2CN1S(=O)(=O)c1ccccc1F (centres undefined) | . | 66.7* | 14.3 | 9.8 | -11.4
C/C=C/c1cnc2c(c1)C(=O)N([C@H](C)CO)C[C@H](C)[C@H](CN(C)C(=O)c1ccc3c(c1)OCO3)O2 | -8.5 | 26.4 | -1.3 | 4.6[16.7 µM] | .
C[C@H](CO)N1C[C@H](C)[C@@H](CN(C)C(=O)c2ccccc2)Oc2cc(C3=CCCC3)ccc2S1(=O)=O | 5.0 | -53.8 | . | 5.1[16.7 µM] | .
CCOC(=O)C1=C(C)NC(=O)C(C(N)=O)C1c1ccccc1 (centres undefined) | . | 111.1* | 5.0 | -7.4 | -11.6
O=C(OC(C(=O)NCc1ccccc1)c1ccco1)c1ccccc1 (centres undefined) | 38.0* | . | 4.8 | . | .
CCCOc1ccc(C(O)(CCN2CCCCC2)c2ccccc2OC)cc1 (centres undefined) | 4.9 | 87.0* | -5.9 | 0.4 | 3.9
COc1cc(S(=O)(=O)N2CCCCCC2)ccc1Cl | . | 99.6* | -3.4 | 36.4 | -12.7
C/C=C/c1ccc2c(c1)O[C@@H](CN(C)C(=O)Cc1ccccc1)[C@@H](C)CN([C@@H](C)CO)S2(=O)=O | 8.5 | 17.9 | -2.4 | 1.4[16.7 µM] | .
COC(=O)c1ccc(NS(=O)(=O)c2ccc(OC)cc2)cc1 | . | -38.7 | -11.8 | 13.3 | 1.3
COC(=O)C1(CC2CC(c3ccncc3)=NO2)CCN(C(=O)OC(C)(C)C)CC1 (centres undefined) | 37.2* | 21.7 | 14.2 | -1.1 | -1.2
Cc1ccc(NS(=O)(=O)c2ccc(C(=O)NCCCN3CCCC3=O)cc2)cc1 | 102.7* | 4.8 | . | . | -6.8
Cn1nc(CC(=O)N2CCN(c3ccccc3)CC2)c2ccccc2c1=O | . | . | . | 343.8* | 0.7
Cn1c2c(c(=O)n(C)c1=O)CN(Cc1ccc(F)cc1)CN2 | . | 13.3 | 8.5 | -6.0 | 21.0
COc1ccc(-c2noc(Cc3cccs3)n2)cc1 | . | 92.8* | -8.9 | 0.1 | -12.9
CCCN1[C@@H]2c3ccc(/C=C/c4ccccc4)c(=O)n3C[C@@H]2[C@@H](CO)[C@@H]1C(=O)N1CCOCC1 | 7.0 | 11.3 | 10.2 | 11.4[16.7 µM] | .
C[C@@H]1CN([C@H](C)CO)C(=O)c2cccc(NC(=O)c3nc4ccccc4s3)c2O[C@H]1CN(C)C(=O)Nc1ccccc1 | 6.2 | 35.5 | 8.2 | 11.2[16.7 µM] | .

Assay outcomes: PubChem BioAssay, Broad Institute
